Source: the supplement of paper PMC12669032

What was measured:
Test in all cases: growth AUC relative to DMSO control (median of replicates) (fraction); higher = more growth (less inhibition), active = hit call of the paper
Details in all cases: 20 µM; 24 h;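 active = AUC reduced over 20% with Padj below 0.05 in at least 2 of 3 replicates; inactive = otherwise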
[1] = system: Coprococcus comes
Outline: (§1)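 In round-bottom 96-well plates sealed with pierced gas-permeable seals, gut bacterial monocultures in mGAM were grown anaerobically at 37 °C from OD600 0.05 with 20 µM compound (1% DMSO). OD600 readings were taken hourly for 24 h, and the minimum OD was set to 0. Area under the growth curve was then normalised to the plate median of solvent-only wells, or to row and column medians on the industrial chemical plate. The value given is the median of three biological replicates grown on separate days.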

[2] = system: Escherichia coli ED1a
Outline: as §1

[3] = system: Escherichia coli IAI1
Outline: as §1

[4] = system: Eubacterium rectale
Outline: as §1

[5] = system: Fusobacterium nucleatum subsp. animalis
Outline: as §1

[6] = system: Lactobacillus gasseri
Outline: as §1

[7] = system: Lactobacillus paracasei
Outline: as §1

[8] = system: Odoribacter splanchnicus
Outline: as §1

[9] = system: Parabacteroides distasonis
Outline: as §1

[10] = system: Parabacteroides merdae
Outline: as §1

[11] = system: Roseburia intestinalis
Outline: as §1

[12] = system: Streptococcus salivarius
Outline: as §1

Measured: growth AUC

CCOC(=O)Nc1cccc(OC(=O)Nc2ccccc2)c1
inactive: [1] 0.933 | [2] 1.01 | [3] 1.03 | [4] 0.901 | [5] 0.894 | [6] 1.24 | [7] 0.908 | [8] 0.986 | [9] 0.967 | [10] 0.949 | [11] 1.01 | [12] 1.02

CNC(=O)CSP(=S)(OC)OC
inactive: [1] 1.01 | [2] 0.977 | [3] 0.959 | [4] 1.06 | [5] 0.957 | [6] 0.911 | [7] 0.962 | [8] 0.954 | [9] 0.9 | [10] 0.979 | [11] 0.982 | [12] 0.968

COc1cc(OC)nc(NC(=O)NS(=O)(=O)c2ncccc2C(F)(F)F)n1
inactive: [1] 1.02 | [2] 0.985 | [3] 0.998 | [4] 1.09 | [5] 1.04 | [6] 1.02 | [7] 0.986 | [8] 1.09 | [9] 1.05 | [10] 1.04 | [11] 1 | [12] 1.01

CON(C)C(=O)Nc1ccc(Br)c(Cl)c1
inactive: [1] 1.03 | [2] 0.958 | [3] 1.04 | [4] 0.867 | [5] 0.886 | [6] 1.13 | [7] 0.989 | [8] 0.998 | [9] 1.01 | [10] 0.967 | [11] 0.957 | [12] 0.956

ClC1=C(Cl)C2(Cl)[C@H]3[C@H]4O[C@H]4[C@H](Cl)[C@H]3C1(Cl)C2(Cl)Cl (single isomer, unassigned; isomer a)
inactive: [1] 0.941 | [2] 0.982 | [3] 0.971 | [4] 1.05 | [5] 1.08 | [6] 0.96 | [7] 0.991 | [8] 1.08 | [9] 1.02 | [10] 0.98 | [11] 0.954 | [12] 0.976

CCCN(CCC)c1c([N+](=O)[O-])cc(C(F)(F)F)cc1[N+](=O)[O-]
inactive: [1] 1 | [2] 1.02 | [3] 1.01 | [4] 1.01 | [5] 1.03 | [6] 1.03 | [7] 1.09 | [8] 1.01 | [9] 1.09 | [10] 1.01 | [11] 1 | [12] 1.04

c1ccc2c(c1)cc1ccc3cccc4ccc2c1c34
inactive: [1] 1 | [2] 1.02 | [3] 1 | [4] 0.971 | [5] 0.951 | [6] 1.04 | [7] 0.967 | [8] 0.932 | [9] 0.994 | [10] 0.974 | [11] 1.13 | [12] 1.06

CCOP(=O)(NC(C)C)Oc1ccc(S(C)=O)c(C)c1 (centres undefined)
inactive: [1] 1.04 | [2] 1.03 | [3] 1.04 | [4] 1.05 | [5] 1.09 | [6] 1.07 | [7] 0.975 | [8] 1.01 | [9] 1.13 | [10] 1.05 | [11] 1.05 | [12] 1.05

COP1(=S)OCc2ccccc2O1 (centres undefined)
inactive: [1] 1 | [2] 0.991 | [3] 1 | [4] 1.08 | [5] 1.12 | [6] 0.945 | [7] 0.997 | [8] 1.04 | [9] 1.05 | [10] 0.999 | [11] 0.943 | [12] 1.01

CCOCn1c(-c2ccc(Cl)cc2)c(C#N)c(Br)c1C(F)(F)F
inactive: [1] 1.02 | [2] 0.99 | [3] 0.99 | [4] 1.03 | [5] 1.05 | [6] 0.904 | [7] 0.992 | [8] 0.951 | [9] 0.924 | [10] 0.834 | [11] 0.983 | [12] 0.944

CCSCCSP(=S)(OC)OC
inactive: [1] 1.1 | [2] 1.01 | [3] 1 | [4] 0.899 | [5] 1.05 | [6] 1.06 | [7] 1.01 | [8] 1.07 | [9] 1.05 | [10] 0.988 | [11] 1.03 | [12] 1.02

Cc1cc(Cl)ccc1OC(C)C(=O)O (centres undefined)
inactive: [1] 0.984 | [2] 1.01 | [3] 1.02 | [4] 0.978 | [5] 0.945 | [6] 1.12 | [7] 0.945 | [8] 0.942 | [9] 0.966 | [10] 1.02 | [11] 1.03 | [12] 1.01

C=CCC1=C(C)C(OC(=O)C2C(C=C(C)C)C2(C)C)CC1=O (centres undefined)
inactive: [1] 0.986 | [2] 1.01 | [3] 1 | [4] 0.927 | [5] 0.946 | [6] 0.868 | [7] 0.949 | [8] 0.996 | [9] 0.846 | [10] 0.96 | [11] 0.968 | [12] 0.986

CC(=O)CC(c1ccco1)c1c(O)c2ccccc2oc1=O (centres undefined)
inactive: [1] 1.01 | [2] 0.994 | [3] 0.987 | [4] 0.985 | [5] 0.986 | [6] 1.03 | [7] 1.05 | [8] 0.978 | [9] 0.958 | [10] 1.01 | [11] 0.975 | [12] 0.989

CC(C)[C@H](C(=O)O[C@H](C#N)c1cccc(Oc2ccccc2)c1)c1ccc(Cl)cc1
inactive: [1] 0.973 | [2] 0.962 | [3] 0.959 | [4] 0.934 | [5] 0.954 | [6] 0.901 | [7] 1.01 | [8] 1.09 | [9] 0.923 | [10] 1.01 | [11] 0.913 | [12] 0.948

CCC(=O)Nc1ccc(Cl)c(Cl)c1
inactive: [1] 1 | [2] 0.943 | [3] 0.99 | [4] 0.992 | [5] 0.87 | [6] 0.979 | [7] 0.922 | [8] 0.943 | [9] 0.994 | [10] 0.995 | [11] 0.917 | [12] 0.973

Oc1ccc(Cl)cc1Cc1cc(Cl)ccc1O
inactive: [1] 0.965 | [5] 0.845
active: [2] 0.793 | [3] 0.684 | [4] 0.497 | [6] 0.115 | [7] 0.47 | [8] 0.0459 | [9] 0.0176 | [10] 0.0937 | [11] 0.64 | [12] 0.445

COC(=O)COc1cc(Cl)c(Cl)cc1Cl
inactive: [1] 0.967 | [2] 0.976 | [3] 1.02 | [4] 0.914 | [5] 0.981 | [6] 1.18 | [7] 1.11 | [8] 0.974 | [9] 0.983 | [10] 0.99 | [11] 0.996 | [12] 1.01

CC1(C)CON(Cc2ccccc2Cl)C1=O
inactive: [1] 1.01 | [2] 0.965 | [3] 1.02 | [4] 1.12 | [5] 1.05 | [6] 0.837 | [7] 1.05 | [8] 0.899 | [9] 0.838 | [10] 0.985 | [11] 0.896 | [12] 0.87

CC(=O)O.CC(=O)O.CC(=O)O.NC(N)=NCCCCCCCCNCCCCCCCCN=C(N)N
inactive: [2] 0.966 | [3] 0.822 | [5] 0.729 | [6] 0.89 | [7] 0.834
active: [1] 0.0653 | [4] 0.0201 | [8] 0.0272 | [9] 0.213 | [10] 0.025 | [11] 0.029 | [12] 0.454

CCc1cc(C)cc(CC)c1-c1c(OC(=O)C(C)(C)C)n2n(c1=O)CCOCC2
inactive: [1] 0.964 | [2] 0.99 | [3] 0.976 | [4] 1.14 | [5] 1.1 | [6] 0.845 | [7] 1.03 | [8] 1.03 | [9] 0.851 | [10] 1.01 | [11] 0.981 | [12] 1.02

O=c1oc2ccccc2c(O)c1C1CC(c2ccc(-c3ccccc3)cc2)Cc2ccccc21 (centres undefined)
inactive: [1] 0.946 | [2] 1 | [3] 0.959 | [4] 0.502 | [5] 1.02 | [6] 0.574 | [7] 0.887 | [8] 0.959
active: [9] 0.0292 | [10] 0.0278 | [11] 0.711 | [12] 0.709
